Eleven molecules from ChEMBL document CHEMBL3988442, “University of Dundee, Small-Polar-MMV Screening Library” (2021) can be followed below.

Structures are written as SMILES. For some assays here: Measured potencies and affinities stand elsewhere.

Common to all, as to design: scale not given: direction of the effect not stated beside the values
Assay [1] addresses Protein translocase subunit SecA (Escherichia coli (strain K12)) (UniProt P10408). As to the kind of experiment: Assay to Identify E. coli SecA ATPase Inhibitors. The following applies: 30 µM. The class given is functional.
Assay [2] has as its target T1, Ubiquitin-activating enzyme e1, putative (Leishmania donovani (strain BPK282A1)) (UniProt E9BSI1).
T1 sequence (whole entry): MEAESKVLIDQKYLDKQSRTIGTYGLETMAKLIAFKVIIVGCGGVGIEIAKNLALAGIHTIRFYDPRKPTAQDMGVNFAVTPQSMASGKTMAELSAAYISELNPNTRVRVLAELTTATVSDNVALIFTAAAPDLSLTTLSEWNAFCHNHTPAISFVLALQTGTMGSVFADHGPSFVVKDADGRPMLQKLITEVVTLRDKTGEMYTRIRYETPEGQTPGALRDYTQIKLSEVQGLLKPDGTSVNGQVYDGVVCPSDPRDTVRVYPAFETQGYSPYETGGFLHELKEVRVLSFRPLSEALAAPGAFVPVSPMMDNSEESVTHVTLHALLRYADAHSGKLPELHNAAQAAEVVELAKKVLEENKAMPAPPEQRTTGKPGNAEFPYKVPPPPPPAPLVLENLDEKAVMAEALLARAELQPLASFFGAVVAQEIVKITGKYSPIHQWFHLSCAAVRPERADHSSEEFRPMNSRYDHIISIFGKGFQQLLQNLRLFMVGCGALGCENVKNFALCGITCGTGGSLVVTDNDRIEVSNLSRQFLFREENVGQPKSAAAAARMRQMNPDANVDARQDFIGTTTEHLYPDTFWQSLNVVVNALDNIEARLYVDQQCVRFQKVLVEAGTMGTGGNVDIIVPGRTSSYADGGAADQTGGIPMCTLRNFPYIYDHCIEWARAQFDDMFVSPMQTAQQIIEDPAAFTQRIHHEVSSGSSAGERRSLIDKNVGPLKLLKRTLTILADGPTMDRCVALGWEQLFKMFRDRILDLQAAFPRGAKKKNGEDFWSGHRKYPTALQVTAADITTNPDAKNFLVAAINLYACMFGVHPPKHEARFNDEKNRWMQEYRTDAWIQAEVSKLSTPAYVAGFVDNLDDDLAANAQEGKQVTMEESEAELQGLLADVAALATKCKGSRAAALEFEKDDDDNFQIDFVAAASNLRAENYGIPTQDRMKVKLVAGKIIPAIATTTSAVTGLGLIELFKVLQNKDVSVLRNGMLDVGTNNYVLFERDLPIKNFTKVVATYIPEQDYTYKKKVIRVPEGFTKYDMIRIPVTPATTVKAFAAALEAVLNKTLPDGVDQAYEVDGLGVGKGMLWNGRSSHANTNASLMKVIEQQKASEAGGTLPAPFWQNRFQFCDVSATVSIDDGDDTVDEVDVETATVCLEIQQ
As to the kind of experiment: Leishmania donovani Ubiquitin Activating Enzyme (LdE1). The class given is functional. The following applies: 30 µM.

Assay [3] has as its target Sialic acid-binding Ig-like lectin 9 (Homo sapiens) (UniProt Q9Y336). Briefly: Hs-Siglec9 ALPHAscreen SOP 20170721. The following applies: 10 µM. In general terms: Bead proximity is the source of the signal in Alpha formats.
Assay [4] concerns Trypanosoma cruzi. Briefly: Trypanosoma cruzi phosphomannomutase and mannose-1-phosphate guanylyltransferase assay. The class given is functional. The following applies: 10 µM.
The target of assay [5] is T2, Arginase-2, mitochondrial (Homo sapiens) (UniProt P78540).
T2 sequence (whole entry): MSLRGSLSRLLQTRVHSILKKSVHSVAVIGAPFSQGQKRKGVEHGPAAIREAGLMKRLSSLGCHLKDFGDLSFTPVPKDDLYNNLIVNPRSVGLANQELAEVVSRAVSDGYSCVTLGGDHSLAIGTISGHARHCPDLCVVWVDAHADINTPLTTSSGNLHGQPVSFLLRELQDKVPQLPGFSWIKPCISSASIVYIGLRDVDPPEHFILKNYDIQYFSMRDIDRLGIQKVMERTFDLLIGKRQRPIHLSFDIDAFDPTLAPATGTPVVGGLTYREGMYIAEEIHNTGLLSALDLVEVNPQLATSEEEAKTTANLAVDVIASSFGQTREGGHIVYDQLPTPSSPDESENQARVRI
As to the kind of experiment: in vitro enzyme assay to detect the production of urea directly proportional to the activity of Arginase II. Further: in the data most compounds retested in dose-response had high values. The class given is functional. The following applies: 33.3 µM.

In assay [6] the target is T3, Proteasome subunit beta (Trypanosoma cruzi) (UniProt O96673).
T3 sequence (whole entry): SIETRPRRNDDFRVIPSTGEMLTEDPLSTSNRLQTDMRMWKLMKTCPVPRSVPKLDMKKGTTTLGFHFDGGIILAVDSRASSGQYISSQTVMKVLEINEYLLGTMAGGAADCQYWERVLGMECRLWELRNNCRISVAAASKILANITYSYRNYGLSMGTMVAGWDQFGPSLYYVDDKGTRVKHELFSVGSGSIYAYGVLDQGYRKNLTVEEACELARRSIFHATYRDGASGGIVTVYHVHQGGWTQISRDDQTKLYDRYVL
As to the kind of experiment: Trypanosoma cruzi proteasome chymotrypsin-like activity (TcProtChymo) assay. Further: in the data most compounds retested in dose-response had high values. The class given is functional. The following applies: 9.37 µM.

Assay [7] is filed under the species Homo sapiens. Briefly: To identify inhibition of the IFN signalling (Jak-Stat) pathway via expression of an eGFP reporter gene under the control of an IFN-stimulated response element (ISRE) containing MxA promoter. Format: functional. The following applies: 30 µM. A general note: A reporter such as luciferase makes a cellular process visible.
The target in assay [8] is T4, Tyrosyl-tRNA synthetase, putative (Trypanosoma cruzi (strain CL Brener)) (UniProt Q4DSP6).
T4 sequence (whole entry): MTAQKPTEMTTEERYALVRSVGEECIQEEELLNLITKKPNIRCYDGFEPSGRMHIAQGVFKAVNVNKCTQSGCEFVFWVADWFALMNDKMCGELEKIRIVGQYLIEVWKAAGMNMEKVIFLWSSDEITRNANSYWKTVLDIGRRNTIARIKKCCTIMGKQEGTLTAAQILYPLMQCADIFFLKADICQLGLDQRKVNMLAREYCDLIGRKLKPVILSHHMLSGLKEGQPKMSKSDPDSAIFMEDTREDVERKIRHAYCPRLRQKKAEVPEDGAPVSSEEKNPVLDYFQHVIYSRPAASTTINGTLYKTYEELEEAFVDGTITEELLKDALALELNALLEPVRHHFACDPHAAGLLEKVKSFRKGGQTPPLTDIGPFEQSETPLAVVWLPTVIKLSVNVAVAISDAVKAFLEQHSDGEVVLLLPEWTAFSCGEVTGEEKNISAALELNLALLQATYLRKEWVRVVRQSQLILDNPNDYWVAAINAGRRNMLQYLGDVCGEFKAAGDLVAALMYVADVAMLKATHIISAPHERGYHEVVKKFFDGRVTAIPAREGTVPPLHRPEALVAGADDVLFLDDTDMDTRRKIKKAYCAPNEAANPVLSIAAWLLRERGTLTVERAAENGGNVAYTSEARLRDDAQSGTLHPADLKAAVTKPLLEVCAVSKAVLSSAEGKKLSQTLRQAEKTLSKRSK
Briefly: Trypanosoma cruzi tyrosyl tRNA synthetase (TcYRS) _High Tyrosine SOP. Further: in the data most compounds retested in dose-response had high values. Format: functional. The following applies: 30 µM.

Assay [9] concerns the target T4, Tyrosyl-tRNA synthetase, putative (Trypanosoma cruzi (strain CL Brener)). As to the kind of experiment: Trypanosoma cruzi tyrosyl tRNA synthetase (TcYRS) SOP. The class given is functional. The following applies: 30 µM.
For assay [10], the target named is Chromo domain-containing protein 1 (Saccharomyces cerevisiae (strain ATCC 204508 / S288c) (Baker's yeast)) (UniProt P32657). Briefly: ScCHD-1 Enzyme Inhibition Assay. Further: in the data most compounds retested in dose-response had high values. The class given is functional. The following applies: 30 µM.
Sequence of Chromo domain-containing protein 1 (Saccharomyces cerevisiae (strain ATCC 204508 / S288c) (Baker's yeast)) (P32657 whole entry, the tested form may be a part): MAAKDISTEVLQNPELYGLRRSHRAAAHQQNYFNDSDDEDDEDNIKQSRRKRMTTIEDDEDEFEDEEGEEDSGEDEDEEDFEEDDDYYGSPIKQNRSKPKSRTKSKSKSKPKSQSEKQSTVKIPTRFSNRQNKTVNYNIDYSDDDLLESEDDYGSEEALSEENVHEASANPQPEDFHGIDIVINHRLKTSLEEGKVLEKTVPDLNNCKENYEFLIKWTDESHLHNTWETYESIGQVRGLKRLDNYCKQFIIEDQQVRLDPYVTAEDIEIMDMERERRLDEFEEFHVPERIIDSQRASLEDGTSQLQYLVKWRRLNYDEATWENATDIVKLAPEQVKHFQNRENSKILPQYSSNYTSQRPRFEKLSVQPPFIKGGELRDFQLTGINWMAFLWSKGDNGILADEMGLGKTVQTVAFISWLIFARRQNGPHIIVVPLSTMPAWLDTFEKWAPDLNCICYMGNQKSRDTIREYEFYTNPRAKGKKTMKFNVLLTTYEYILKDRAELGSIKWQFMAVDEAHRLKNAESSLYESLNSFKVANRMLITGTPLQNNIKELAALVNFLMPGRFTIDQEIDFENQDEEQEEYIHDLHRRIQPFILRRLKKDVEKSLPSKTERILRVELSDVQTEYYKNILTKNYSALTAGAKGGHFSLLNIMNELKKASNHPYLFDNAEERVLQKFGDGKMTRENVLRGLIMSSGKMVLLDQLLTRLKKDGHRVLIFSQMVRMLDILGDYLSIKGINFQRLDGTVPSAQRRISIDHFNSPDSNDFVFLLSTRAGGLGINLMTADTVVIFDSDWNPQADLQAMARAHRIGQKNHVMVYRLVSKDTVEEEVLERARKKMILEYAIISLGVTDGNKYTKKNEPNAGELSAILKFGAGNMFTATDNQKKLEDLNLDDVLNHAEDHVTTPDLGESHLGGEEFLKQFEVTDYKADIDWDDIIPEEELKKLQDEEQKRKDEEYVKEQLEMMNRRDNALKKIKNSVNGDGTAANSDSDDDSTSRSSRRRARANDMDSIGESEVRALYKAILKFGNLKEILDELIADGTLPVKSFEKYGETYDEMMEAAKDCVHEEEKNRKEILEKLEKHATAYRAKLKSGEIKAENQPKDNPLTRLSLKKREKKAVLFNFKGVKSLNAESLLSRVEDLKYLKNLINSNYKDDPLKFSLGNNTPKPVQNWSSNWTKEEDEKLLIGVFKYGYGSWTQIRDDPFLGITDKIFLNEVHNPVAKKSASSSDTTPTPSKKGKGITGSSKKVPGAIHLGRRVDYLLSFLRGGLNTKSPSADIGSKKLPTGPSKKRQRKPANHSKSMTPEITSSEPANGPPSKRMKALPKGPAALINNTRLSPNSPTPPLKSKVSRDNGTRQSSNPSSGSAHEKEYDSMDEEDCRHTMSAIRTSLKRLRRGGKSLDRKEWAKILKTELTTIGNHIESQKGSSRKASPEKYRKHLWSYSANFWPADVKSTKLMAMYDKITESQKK

Sequence of Sialic acid-binding Ig-like lectin 9 (Homo sapiens) (Q9Y336 whole entry): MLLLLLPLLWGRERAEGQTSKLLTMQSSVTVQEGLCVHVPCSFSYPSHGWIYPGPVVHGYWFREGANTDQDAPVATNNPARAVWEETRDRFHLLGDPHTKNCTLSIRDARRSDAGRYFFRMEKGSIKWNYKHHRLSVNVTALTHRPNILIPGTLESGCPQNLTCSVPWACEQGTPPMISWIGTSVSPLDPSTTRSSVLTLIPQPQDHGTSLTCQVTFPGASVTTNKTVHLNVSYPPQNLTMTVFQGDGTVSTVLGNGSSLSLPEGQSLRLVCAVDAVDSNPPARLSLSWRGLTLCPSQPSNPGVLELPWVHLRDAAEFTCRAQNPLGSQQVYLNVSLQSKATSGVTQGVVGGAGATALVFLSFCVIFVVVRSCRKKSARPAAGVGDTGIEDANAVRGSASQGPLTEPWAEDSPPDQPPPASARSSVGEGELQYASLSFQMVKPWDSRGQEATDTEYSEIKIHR
Sequence of Protein translocase subunit SecA (Escherichia coli (strain K12)) (P10408 whole entry): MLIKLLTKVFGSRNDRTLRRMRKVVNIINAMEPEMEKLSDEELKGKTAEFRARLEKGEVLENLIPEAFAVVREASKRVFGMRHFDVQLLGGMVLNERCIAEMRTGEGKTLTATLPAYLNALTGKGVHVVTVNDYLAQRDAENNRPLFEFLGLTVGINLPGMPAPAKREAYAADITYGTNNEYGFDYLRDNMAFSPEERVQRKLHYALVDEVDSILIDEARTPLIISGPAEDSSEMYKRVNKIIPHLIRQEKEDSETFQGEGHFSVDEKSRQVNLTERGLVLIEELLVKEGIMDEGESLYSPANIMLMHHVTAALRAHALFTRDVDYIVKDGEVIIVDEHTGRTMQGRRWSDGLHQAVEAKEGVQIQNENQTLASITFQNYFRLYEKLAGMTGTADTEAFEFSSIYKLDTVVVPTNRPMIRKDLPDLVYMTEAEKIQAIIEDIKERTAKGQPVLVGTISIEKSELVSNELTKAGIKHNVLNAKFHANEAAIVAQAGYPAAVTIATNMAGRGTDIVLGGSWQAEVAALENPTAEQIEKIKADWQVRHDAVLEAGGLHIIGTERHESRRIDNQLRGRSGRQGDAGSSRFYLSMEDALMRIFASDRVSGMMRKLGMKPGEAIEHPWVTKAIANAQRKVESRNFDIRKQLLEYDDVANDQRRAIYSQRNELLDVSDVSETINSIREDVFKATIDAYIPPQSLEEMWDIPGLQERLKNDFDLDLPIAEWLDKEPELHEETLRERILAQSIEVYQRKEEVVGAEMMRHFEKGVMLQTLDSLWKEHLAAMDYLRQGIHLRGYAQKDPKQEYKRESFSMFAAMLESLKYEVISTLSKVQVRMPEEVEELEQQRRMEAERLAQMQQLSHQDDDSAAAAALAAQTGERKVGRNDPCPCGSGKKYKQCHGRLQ

Turning to `CCc1nc(C)ncc1C(=O)N1CCCC(n2nc(C)nc2C)C1` (stereo not given), the Percent Effect is -0.229% in assay [1]; -53.9% in [2]; -2.48% in [3]; 8.92% in assay [4]; -3.69% in assay [5]; 0.0853% in assay [6]. For the same molecule, the Percent Effect in assay [7] is -15.3%; in [8] it was -3.35%; in assay [9], 6.02%; in assay [10], -2.45%.

Take `c1ccc(Cn2ccnc2CN2CCCC2c2noc(C3CC3)n2)cc1` (stereo not given): the Percent Effect in [1] was 2.82%; in assay [2], 5.33%; in assay [3], -7.23%; in [4], -5.22%; in [5], 1.77%; in assay [6], 19.1%. Also, the Percent Effect was 15.7% in [7], 7.89% in [8], 10.3% in assay [9] and -12.1% in assay [10].

For the molecule `O=C(NCC(=O)N1CCCCC1)c1ccoc1`, the Percent Effect in assay [1] was 2.38%; in [2], 13%; in [3], 0.0749%; in assay [4], -7.46%; in [5] it was 2.25%; in assay [6], 17.2%. Besides, the Percent Effect in assay [7] was 18.2%; in assay [8] it was 4.9%; in [9] it was 18.8%; in [10], -8.97%.

Take `Cc1cc(C2CCCN(C(=O)c3c(C)nn4cccnc34)C2)n[nH]1` (stereo not given): the Percent Effect in assay [1] was -3.7%; in assay [2], 8%; in assay [3], 6.1%; in [4], -2.21%; in assay [5] it was 0.444%; in assay [6] it was 6.7%. The Percent Effect is 9.89% in [7], 2.63% in assay [8], 5.13% in assay [9] and -4.49% in [10].

With `CN(C)c1cc(C(=O)N2CCCN(Cc3cscn3)CC2)ccn1`, the Percent Effect in [1] was -2%; in assay [2] it was 7.79%; in [3], 1.09%; in assay [4] it was 2.05%; in assay [5], 6.76%; in assay [6] it was -4.39%. For the same molecule, the Percent Effect was 1.34% in assay [7], 6.86% in assay [8], 16.5% in [9] and -5.32% in [10].

Turning to `c1cc(-c2nc(CN3CCn4c(nnc4C4CC4)C3)cs2)cs1`, the Percent Effect in assay [1] was 0.225%; in [2], -23.1%; in assay [3], -7.08%; in assay [4], 3.47%; in [5] it was -1.64%; in [6], 5.55%. For the same molecule, the Percent Effect in assay [7] stood at 21.9%; in [8], 2.39%; in assay [9], 8.43%; in assay [10] it was 5.73%.

Regarding `Cc1cc(NC(=O)CCN(CC2CCOC2)C2CC2)no1` (stereo not given), the Percent Effect was -3.2% in [1]; 21.3% in assay [2]; -0.377% in assay [3]; 1.21% in [4]; -2.22% in assay [5]; 10.3% in assay [6]. For the same molecule, the Percent Effect is 8.07% in assay [7], 3.68% in assay [8], 15.4% in assay [9] and -13.2% in assay [10].

As for `Cc1noc(C)c1CN1CCN(Cc2nccn2C)CC1`, the Percent Effect was -3.95% in assay [1]; 2.67% in assay [2]; 3.64% in assay [3]; -1.81% in assay [4]; -0.444% in assay [5]; 13.7% in [6]. Further, the Percent Effect was -5.05% in assay [7], 6.84% in assay [8], 7.69% in [9] and -11.9% in assay [10].

For the molecule `Cc1ccc(-c2nc(CN3CCCC(Cn4cncn4)C3)no2)cc1` (stereo not given), the Percent Effect was -6.21% in assay [1]; -2.6% in assay [2]; 0.0125% in assay [3]; -0.373% in assay [4]; -3.48% in assay [5]; 0.351% in assay [6]. Further, the Percent Effect in assay [7] was found to be 25.7%; in assay [8], 1.96%; in [9] it was 0%; in assay [10], 9.47%.

For `CC(C)N1CCCC2(CCN(C(=O)CCCn3cncn3)C2)C1=O` (stereo not given), the Percent Effect in assay [1] was -5.4%; in assay [2] it was 5.41%; in assay [3] it was 6.04%; in [4], 7.27%; in [5], -1.75%; in assay [6] it was 15.1%. The Percent Effect in assay [7] was 19.6%; in assay [8] it was 7.98%; in assay [9], 12.2%; in [10] it was -6.32%.

`Cc1cn[nH]c1C1CCCCN1C(=O)CCN1CCCCCC1` (stereo not given): the Percent Effect was 0.428% in assay [1]; 4% in assay [2]; -1.68% in assay [3]; -7.89% in assay [4]; 1.77% in assay [5]; 10% in assay [6]. For the same molecule, the Percent Effect in assay [7] was 10.3%; in assay [8], 2.12%; in assay [9], 5%; in assay [10], -25%.
